TGFb inhibitor = blocks TGF-b signaling; AID 588855; Potency, µM (series often up to 46.1 µM), inactives show top-dose activity, negative = inhibition, most hits filed as inhibitors; HepG2 CAGA-GFP TGF-b/SMAD3 reporter, GFP fluorescence, 18 h; TGF-beta stimulated, 500 pg/mL final; 1.2% of 410,000 active; note: % is set by controls: 0 for no effect and ±100 for the full control effect; nearly all actives have a fitted effect of over 65% in size
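First, reporter cells (HEPG2 CAGA-GFP) rested 2 h at 37 degrees C. Next, compounds were pinned in and TGF-beta added to 500 pg/mL final. After 18 h, GFP was imaged per cell and summed per well.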
ATXN viability = reduces viability in counter-screen for ATXN expression inhibitors | 0.49% of 400,000 active | Potency, µM (series often up to 56.7 µM), hits mostly cytotoxic | S2 cells (HEK-293 line with an ATXN2-luciferase reporter) viability, CellTiter-Fluor protease fluorescence, 24 h; note: nearly all actives have a fitted effect of over 40% in size
TDP1 cell CPT = DT40-hTDP1 cell growth loss with CPT. chicken DT40 Tdp1-/-;hTDP1 cells + 20 nM CPT, ATP luminescence, 48 h. Potency, µM (titrated, usually from 46.2 µM), for inactives: at the highest dose activity change, negative = growth inhibition, most hits filed as inhibitors. 12% of 420,000 active. AID 686979; note: % is set by controls: 0 for no effect and ±100 for the full control effect; nearly all actives have a fitted effect of over 55% in size
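Chicken DT40 Tdp1-/- cells complemented with human TDP1, 400 cells/well, exposed to compounds plus 20 nM camptothecin for at least 48 h at 37 C; viability read as ATP content by CellTiter-Glo luminescence.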
HepG2 tox = counter-screen for TGF-b inhibitors: cytotoxicity in HepG2 cells | HepG2 CAGA-GFP viability, ATP luminescence, 18 h | Potency, µM (top dose mostly 46.1 µM), without a hit: at the top dose activity change, negative = cytotoxicity, hits mostly cytotoxic | 0.76% of 410,000 active
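HepG2 CAGA-GFP cells (1000/well, DMEM with 1% FBS) received compound, then TGF-beta at 500 pg/mL final, and were incubated 18 hours at 37 degrees C. Viability was read by CellTiter-Glo luminescence. Media-only wells were set as complete cell-killing and DMSO as no toxicity.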
DT40 TDP1 no CPT = qHTS for Inhibitors of human tyrosyl-DNA phosphodiesterase 1 (TDP1): qHTS in cells in absence of CPT; 15% of 420,000 active; AID 686978, 2013; DT40 Tdp1-/- hTDP1 cells, no CPT, ATP luminescence, 48 h; Potency, µM (series often up to 46.2 µM), for inactives: top-dose activity change, negative = growth inhibition, most hits filed as inhibitors; note: % is set by controls: 0 for no effect and ±100 for the full control effect; nearly all actives have a fitted effect of over 55% in size
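Seeded 400 DT40-hTDP1 cells/well (vehicle DMSO, no 20 nM CPT); pinned compounds; ≥48 hr at 37 °C; CellTiter-Glo luminescence as viability measure.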
ATXN2 expr inh = reduces ATXN2 reporter expression in HEK-293 cells; HEK-293 ATXN2-luciferase reporter, luminescence, 24 h; Potency, µM (doses to about 57 µM), inactives show at the highest dose activity change, negative = inhibition, hits mostly inhibitors; 0.72% of 360,000 active; note: % is set by controls: 0 for no effect and ±100 for the full control effect; nearly all actives have a fitted effect of over 55% in size
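qHTS (up to 57 uM final) was run with 24 h compound exposure of reporter cells at 37 °C. Each well was multiplexed: SteadyGlo luminescence measured ATXN2-luciferase expression after a fluorogenic Gly-Phe-AFC viability readout (25 uM final).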
Active calls of the source: *; i = inactive; ? = inconclusive; nt = no result given; ! = a repeat was not active. Shown are actives, neighbours in structure and some others; about 17% of the full set was active somewhere. Calls come from the whole dose curve; as a rule, active = well fitted curve in the direction sought with a large enough effect; inconclusive = small, poorly fitted or top-dose-only effect, or another doubt; inactive = no such curve, though single readings can be large; an effect the other way counts as inactive or inconclusive. Potency is the fitted concentration of half-maximal effect.

SMILES | TGFb inhibitor | ATXN viability | TDP1 cell CPT | HepG2 tox | DT40 TDP1 no CPT | ATXN2 expr inh
O=C(N/N=C/c1ccc(N2CCOCC2)cc1)c1ccccc1OCCOc1ccccc1 | -5% | nt | 16µM* | -22% | ? | ?
CCOC(=O)CSc1nc2ccc(C)cc2cc1C#N | 15% | i | -23% | 9% | -21% | 72%
NC(=O)c1c(NC(=O)c2ccc([N+](=O)[O-])o2)sc2c1CCCC2 | ? | i | ? | -25% | ? | -15%
CN(Cc1cccnc1)Cc1cn(C)nc1-c1cccc(Cl)c1 | 17% | i | ? | -10% | 16µM*! | nt
COc1ccc(O)c(/C=N/NC(=O)c2c(C)nnn2-c2nonc2N)c1 | -1% | i | 18µM* | -23% | 8.2µM* | ?
CCCCc1ccc(CC(=O)NO)cc1 | 23% | nt | -19% | -1% | ? | nt
COCCNC(=O)CN1C(=O)NC(c2ccccc2)(c2ccccc2)C1=O | -2% | i | -1% | -1% | 10% | -17%
Cc1ccc(-c2csc(NC(=O)c3ccc([N+](=O)[O-])o3)n2)cc1 | -1% | ? | ? | 14% | ? | -4%
COc1ccc(/C=C(\NC(=O)c2ccco2)C(=O)NC(Cc2ccccc2)C(=O)O)cc1 (centres undefined) | 2% | i | 13% | -8% | -2% | -3%
CN(Cc1ccccc1)c1ccc(/C=C/c2sc3ccccc3[n+]2C)cc1 | 3.2µM* | nt | 0.089µM* | -34% | 0.11µM* | nt
COc1ccc2[nH]c3c(c2c1)CCN1C(=O)C(CC(=O)NCc2ccc(OC)c(OC)c2)C[C@H](C(=O)N2CCOCC2)[C@@]31CCC1CCCC1 (some centres undefined) | ? | ? | ? | -16% | ? | -8%
C[C@@H]1COC(=O)[C@H](Cc2ccc(F)cc2)CC/C=C/C[C@@H](CC(=O)N[C@H](CO)Cc2ccccc2)C(=O)N1 | 4% | i | ? | 1% | ? | 5%
CCCC(=O)Nc1nc(C)c(-c2csc(Nc3cc(OC)ccc3OC)n2)s1 | 1% | i | 4.6µM* | -9% | 6.5µM* | -21%
O=C(Nc1ccccc1N1CCN(c2ccccc2)CC1)c1ccccc1F | 58% | i | ? | 1% | 3.7µM* | -17%
CCc1nc(SCC(=O)c2cccs2)c2oc3ccccc3c2n1 | -18% | nt | ? | -74% | 18µM* | nt
O=C(NS(=O)(=O)c1ccc(NC(=O)C2CCCO2)cc1)c1ccccc1 (centres undefined) | -11% | i | 8% | 8% | 4% | -1%
CC(C)(C)c1cc(C(C)(C)C)c2oc(=O)c(-c3nc4ccccc4[nH]3)cc2c1 | 28% | i | 9.2µM* | -2% | 8.2µM* | 10%
CCOC(=O)Cn1c(=N)n(CCOc2ccc(Br)cc2)c2ccccc21 | -28% | i | 23µM* | -114% | 16µM* | -20%
CCCCNC(=O)CCC(=O)NNc1nc2ccccc2c2nc(-c3ccccc3)nn12 | -18% | ? | ? | -8% | 23µM* | -9%
CCOC(=O)CN(c1sc(C)c(C)c1C(=O)OCC)S(=O)(=O)c1ccc(C)cc1 | -5% | i | ? | -14% | 15µM* | nt
O=C(CCNC(=O)Cn1ccc2ccccc2c1=O)NCC1CCCC1c1ccccc1 (centres undefined) | -2% | i | -23% | 1% | 0% | -7%
CCCCNC(=O)c1cc2nc(-c3ccc(OC)cc3)cc(C(F)(F)F)n2n1 | -3% | nt | ? | -1% | 26µM* | nt
COc1cc(OC)c2c(-c3ccccc3)cc(=O)oc2c1C(CCN1CCCC(C)C1)c1ccc2c(c1)OCO2 (centres undefined) | ? | 10µM* | ? | -20% | 23µM* | ?

Screening results from PubChem BioAssay.
